Screens: PubChem, several laboratories
Most compounds without a hit are left out; they make up all but 4% or so of the library.
697 NFkB inh – lowers PMA/ionomycin-induced NF-kB signal in 697 B cells; 330,000 compounds, 0.33% hits; inhibition, % at 4 µM; 697 B-cell NF-kB luciferase reporter, 16 h; in the data active means inhibition above about 35%
Jurkat NFkB inh – lowers PMA/ionomycin-induced NF-kB signal in Jurkat cells | PMA/ionomycin-induced NF-kB luciferase reporter, luminescence | inhibition, % at 4 µM | 330,000 compounds, 0.53% hits | AID 435003; in the data active means inhibition above about 50%
Beta apoptosis – beta cell apoptosis inhibition; protection from apoptosis, % (no concentration beside the values); 300,000 compounds, 0.8% hits; INS-1E cytokine-induced death, ATP luminescence, 48 h; percent of positive-control rescue, neutral wells zero;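 active means Every replicate reaches about 75%, or at least half do and their mean reaches it too, limit read from the data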;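 further: higher means more ATP so stronger rescue from cytokine killing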
Mdm2-MdmX inh – inhibitors of human Mdm2/MdmX interaction | SaOS-2 split-luciferase Mdm2/MdmX complementation, luminescence | O15151+Q00987 | inhibition, % at 8 µM | 330,000 compounds, 3% hits;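 active means inhibition of at least 50% at 8 µM in the primary screen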
Target sequence (O15151 whole entry, looked up): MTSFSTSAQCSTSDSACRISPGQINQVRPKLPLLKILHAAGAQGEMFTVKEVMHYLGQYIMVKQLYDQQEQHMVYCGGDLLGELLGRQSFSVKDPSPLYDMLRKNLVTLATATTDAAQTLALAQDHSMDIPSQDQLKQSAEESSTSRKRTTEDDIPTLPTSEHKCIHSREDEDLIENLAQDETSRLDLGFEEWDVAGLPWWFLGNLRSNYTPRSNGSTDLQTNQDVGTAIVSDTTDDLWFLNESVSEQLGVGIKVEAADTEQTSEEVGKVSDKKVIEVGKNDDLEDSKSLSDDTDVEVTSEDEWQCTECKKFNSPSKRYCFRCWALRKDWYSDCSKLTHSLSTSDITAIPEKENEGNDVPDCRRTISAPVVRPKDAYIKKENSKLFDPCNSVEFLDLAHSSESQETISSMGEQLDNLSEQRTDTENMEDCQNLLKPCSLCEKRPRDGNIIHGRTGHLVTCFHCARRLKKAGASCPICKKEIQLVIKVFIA
Target sequence (Q00987 whole entry, looked up): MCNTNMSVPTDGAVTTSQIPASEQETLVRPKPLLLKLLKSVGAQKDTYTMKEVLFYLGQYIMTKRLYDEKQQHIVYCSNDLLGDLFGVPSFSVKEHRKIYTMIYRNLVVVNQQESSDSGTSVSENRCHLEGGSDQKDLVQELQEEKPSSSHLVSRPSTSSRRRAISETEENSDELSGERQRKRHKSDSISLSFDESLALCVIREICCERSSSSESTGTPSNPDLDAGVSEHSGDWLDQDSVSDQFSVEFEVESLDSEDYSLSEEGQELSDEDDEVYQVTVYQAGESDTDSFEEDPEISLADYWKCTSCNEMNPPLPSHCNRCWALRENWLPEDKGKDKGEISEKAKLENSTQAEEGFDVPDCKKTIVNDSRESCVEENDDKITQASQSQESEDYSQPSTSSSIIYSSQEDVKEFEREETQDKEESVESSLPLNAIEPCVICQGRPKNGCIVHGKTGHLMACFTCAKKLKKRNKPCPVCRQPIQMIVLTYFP
Gli-Sufu antag – blocks Gli-Sufu signaling in a luciferase reporter; Sufu-KO-LIGHT fibroblasts, Gli luciferase reporter luminescence; inhibition, % at 5 µM; 340,000 compounds, 0.74% hits;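 active means inhibition above about 55%, limit read from the data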
Mdm2-MdmX conf – confirmation of human Mdm2/MdmX interaction inhibitors. 10,000 compounds, 55% hits. Mdm2-MdmX binding, luminescent assay. shares compounds with Mdm2-MdmX inh. inhibition, % at 8 µM; in the data active means inhibition above about 40%
FLuc counter – counter-screen for Mdm2/MdmX inhibitors: full-length luciferase; SaOS-2 full-length luciferase counterscreen, luminescence; shares compounds with Mdm2-MdmX inh; AID 504607; inhibition, % at 8 µM; 6,200 compounds, 77% hits;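 active means mean inhibition at 8 µM reaching about 37%, which flags the compound as non-specific, limit read from the data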;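 further: p53-null SaOS-2 cells with luciferase driven by a doxycycline-inducible promoter; compound on cells about two nights before reading with doxycycline added after day one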
Large screens that a line does not name were inactive (follow-up assays come after a bar, where shown).

CCOC(=O)C(=O)NC1CC=CCC1c1ccc2c(c1)OCO2 (centres undefined)	none (no result: 697 NFkB inh, Jurkat NFkB inh, Beta apoptosis, Mdm2-MdmX inh)
CCS(=O)(=O)c1nc2ccccc2n1Cc1ccccc1Cl	Mdm2-MdmX inh 69 | Mdm2-MdmX conf inactive
O=C(c1ccc(Cl)cc1)N1CCCCC(Sc2nnc(-c3ccc4c(c3)OCO4)o2)C1=O (centres undefined)	Mdm2-MdmX inh 84 | Mdm2-MdmX conf 82 | FLuc counter 50
COC(=O)C1=C(C)N(Cc2ccccc2)C(=NCc2ccccc2)N[C@H]1c1cccc(C(F)(F)F)c1	Beta apoptosis 113, Mdm2-MdmX inh 98 | Mdm2-MdmX conf inactive
Cc1ccc(NC(=O)CCC(=O)N/N=C/c2ccc(O)cc2O)cc1	none
O=C(Nc1ccc(OCC(F)(F)C(F)F)c(C(F)(F)F)c1)c1ccccc1	none
C=CCn1c(SC(C)C(=O)NC2CC2)nnc1-c1ccoc1C (centres undefined)	none
CN1CCN(Cc2cn(C)nc2-c2ccccc2F)CC1c1ccccc1 (centres undefined)	none
CCN(CC)c1ccc2c(c1)oc(=O)c1c(Cl)cc(=O)oc12	Mdm2-MdmX inh 99 | Mdm2-MdmX conf 99 | FLuc counter 57
Oc1ccc(N=Nc2ccc3c(c2)OCCO3)c2ncccc12	Beta apoptosis 96, Mdm2-MdmX inh 98 | Mdm2-MdmX conf 87 | FLuc counter inactive
CN(C)CCCN(C(=O)c1ccc(C(=O)c2ccccc2)cc1)c1nc2cc3c(cc2s1)OCO3	Mdm2-MdmX inh 75 | Mdm2-MdmX conf 48 | FLuc counter inactive
O=[N+]([O-])c1cccnc1S(=O)(=O)c1ccccc1	Mdm2-MdmX inh 92 | Mdm2-MdmX conf 65 | FLuc counter 58
CCCCC(CC)CN1CN(CC(CC)CCCC)CC(C)(N)C1 (centres undefined)	none (no result: 697 NFkB inh, Jurkat NFkB inh, Beta apoptosis, Mdm2-MdmX inh)
COc1ccc(OC)c(/C=C2\SC(=S)N(Cc3cccnc3)C2=O)c1	Mdm2-MdmX inh 73 | Mdm2-MdmX conf 44 | FLuc counter 49
COc1ccc(N2CC(O)=C(c3nc(-c4ccc(Br)cc4)cs3)C2=N)cc1	Mdm2-MdmX inh 71 | Mdm2-MdmX conf 54 | FLuc counter 75
COc1ccc(NC(=O)Nc2ccc([N+](=O)[O-])cc2)cn1	none
O=C(Nc1ccc(S(=O)(=O)N2CCCC2)cc1)c1ccc([N+](=O)[O-])o1	Mdm2-MdmX inh 67 | Mdm2-MdmX conf inactive
COc1ccc(NC2=NCC(=O)N2Cc2cccs2)cc1	Mdm2-MdmX inh 55 | Mdm2-MdmX conf inactive
Cc1csc(NC(=O)c2ccc(Cl)nc2)n1	none
Cc1[nH]c2ccccc2c1/C=N/Nc1nc2ccccc2[nH]1	Beta apoptosis 118, Mdm2-MdmX inh 62 | Mdm2-MdmX conf inactive
Brc1nc(-c2ccccc2)nc(-c2ccccc2)c1Br	Mdm2-MdmX inh 79 | Mdm2-MdmX conf inactive
CC[C@@]12C(=O)N(c3ccc(OC)cc3)C(=O)N1[C@H](c1ccc(Cl)cc1)[C@@H]1C(=O)N(C3CCCCC3)C(=O)[C@@H]12	none | Mdm2-MdmX conf 48.1 | FLuc counter 48.9
Cc1cc(=O)[nH]c2ccc(S(=O)(=O)N3CCOCC3)cc12	none
Cn1c(N)c(C(=O)COC(=O)/C=C/c2ccc(Cl)c(Cl)c2)c(=O)n(C)c1=O	none
Cc1ccc(-c2cnc(C3CC3)o2)cc1S(=O)(=O)Nc1ccccc1	Mdm2-MdmX inh 60.6 (no result: Beta apoptosis) | Mdm2-MdmX conf 66.0 | FLuc counter inactive
CC(C)Oc1ccc(C(=O)OCC(=O)NCCNC(=O)COC(=O)c2ccc(OC(C)C)cc2)cc1	none
O=C(NCc1ccccc1)c1ccc(N2CCC3(CC2)CC(c2ccc(Cl)cc2)=NO3)c([N+](=O)[O-])c1	none
CC(C)c1ccc(S(=O)(=O)N2CCN(C(=O)c3cccc(S(=O)(=O)N4CCOCC4)c3)CC2)cc1	none (no result: 697 NFkB inh, Jurkat NFkB inh, Beta apoptosis, Mdm2-MdmX inh)
CN(C)/C=C/C(=O)c1ccc(N2CCN(c3ncc(C(F)(F)F)cc3Cl)CC2)cc1	Mdm2-MdmX inh 92 | Mdm2-MdmX conf inactive
O=C(NCC1CCCO1)c1ccc2c(=O)n(Cc3ccc(Cl)cc3)c(=S)[nH]c2c1 (centres undefined)	Mdm2-MdmX inh 56 | Mdm2-MdmX conf inactive
CC(C)(C)S(=O)N1Cc2cc(=O)n(Cc3ccccc3)cc2[C@H]1CCO (some centres undefined)	none (no result: 697 NFkB inh, Jurkat NFkB inh, Beta apoptosis, Mdm2-MdmX inh)
C=C(C(=O)c1ccccc1)C(c1ccccc1)C(C)C(=O)c1ccccc1 (centres undefined)	Mdm2-MdmX inh 92 (no result: Beta apoptosis) | Mdm2-MdmX conf 63 | FLuc counter 44
O=C(Nc1ccc(-c2nc3cccnc3s2)cc1)c1ccc(Cl)nc1	none
Cc1ccc(-c2nn(-c3ccccc3)cc2NC(=O)CCl)cc1	Mdm2-MdmX inh 65.9 | Mdm2-MdmX conf inactive
CCOc1cc(/C=N/NC(=O)C(=O)N/N=C/c2ccc(O)c(OCC)c2)ccc1O	none
COc1ccc2c(c1[N+](=O)[O-])CCC/C2=N/OC(=O)c1cccc2ccccc12	Mdm2-MdmX inh 51.9 | Mdm2-MdmX conf inactive
CCn1c(SCC(=O)Nc2ccc(OC)c(S(=O)(=O)N3CCCCC3)c2)nnc1C1CC1	none (no result: Beta apoptosis)
COc1ccc(OC)c(C(=O)Cn2cnc3ccccc3c2=O)c1	none
CCN(CC(=O)N1CCCC1)S(=O)(=O)c1ccc(OC)cc1	none (no result: Beta apoptosis)
CCOc1cc(/C=N/O)ccc1OCc1ccc(F)cc1	none
Cc1cnn(-c2cc(N/N=C/c3cccc(F)c3)ncn2)c1	Mdm2-MdmX inh 75 | Mdm2-MdmX conf inactive
O=C(CCCl)N1CCN(c2nc(-c3ccccc3)cs2)CC1	none (no result: Beta apoptosis)
CCNC(=O)COC(=O)c1cccc(Br)c1	none
COc1ccc(O)c(/C=C2/SC(=S)N(Cc3ccccc3)C2=O)c1	none
CCOC(=O)N1CCN(S(=O)(=O)c2ccc(C(=O)Nc3nc4c(s3)CC(C)CC4)cc2)CC1 (centres undefined)	Mdm2-MdmX inh 77.6 | Mdm2-MdmX conf inactive
O=C(Nc1ccccc1SCC1CSc2nc3ccccc3c(=O)n21)c1ccccc1 (centres undefined)	none
S=c1nc[nH]c2c1sc1nc(N3CCOCC3)c3c(c12)CCCC3	none
CCCC(=O)Oc1ccc(-c2nccc(C(OC)OC)n2)cc1	none
Cc1ccc(C(O)(c2ccccc2)c2ccccc2C(C)N(C)C)c(C)c1 (centres undefined)	Mdm2-MdmX inh 62 | Mdm2-MdmX conf inactive
CCC1(C)CC2(CCCN(CCC(=O)c3ccccc3)C2)CCO1 (centres undefined)	none
CC(/C=N/NC(=O)c1cccs1)=C\c1ccccc1	none
Cc1cccc(/N=C/c2c(O)n(Cc3ccc4c(c3)OCO4)c(=O)c3ccccc23)n1	Mdm2-MdmX inh 53 | Mdm2-MdmX conf inactive
COc1ccc(C(=O)/C=C2/C(=O)Nc3ccccc32)c(OC)c1	Mdm2-MdmX inh 86.0 | Mdm2-MdmX conf inactive
